Among the data in PubChem BioAssay (NCATS) are Potency values, retold here.

Assay [1] is described as follows: qHTS for Inhibitors of the Functional Ribonucleoprotein Complex (vRNP) of Lassa (LASV) Arenavirus: Viability assay - alamar blue signal for LASV Primary Screen (AID 1347083; calls by dose curve; tested in HEK293 reporter line; further: nearly all actives have a fitted effect of over 80% in size). On the technique in general: In qHTS, concentration-response curves come from the screen itself.
A short description of assay [2]: qHTS for Inhibitors of the Functional Ribonucleoprotein Complex (vRNP) of Lymphocytic Choriomeningitis Arenaviruses (LCMV): Viability assay - alamar blue signal for LCMV Primary Screen (AID 1347085; calls by dose curve; tested in HEK293 reporter line; further: nearly all actives have a fitted effect of over 80% in size).
Assay [3] concerns the target Nucleoprotein (Lymphocytic choriomeningitis virus (strain Armstrong)) (UniProt P09992). As to the kind of experiment: qHTS for Inhibitors of the Functional Ribonucleoprotein Complex (vRNP) of Lymphocytic Choriomeningitis Arenaviruses (LCMV): LCMV Primary Screen - GLuc reporter signal (AID 1347086; calls by dose curve; further: nearly all actives have a fitted effect of over 70% in size).
The nature of assay [4]: qHTS of pediatric cancer cell lines to identify multiple opportunities for drug repurposing: Primary screen for TC32 cells (AID 1347089). Further: nearly all actives have a fitted effect of over 60% in size. The method, boiled down: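 qHTS, TC32, 48 h drug treatment, CellTiter-Glo luminescence as a proxy for metabolically active cells; primary top concentration 46 µM (MIPE 11-pt, NPC 8-pt); confirmatory 11-pt.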
Assay [5] can be described thus: qHTS of pediatric cancer cell lines to identify multiple opportunities for drug repurposing: Primary screen for DAOY cells (AID 1347090). Further: nearly all actives have a fitted effect of over 55% in size. The method, boiled down: (§1)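 Viability measured as metabolically active cells via CellTiter-Glo luminescence following 48 hours of compound exposure, 11-point dilutions in confirmatory testing. 500-1,000 cells/well plated 5 hours before dosing; controls were DMSO and 2.3 µM bortezomib.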

A short description of assay [6]: qHTS of pediatric cancer cell lines to identify multiple opportunities for drug repurposing: Primary screen for SJ-GBM2 cells (AID 1347091). In a few lines:
as §1

A short description of assay [7]: qHTS of pediatric cancer cell lines to identify multiple opportunities for drug repurposing: Primary screen for SK-N-MC cells (AID 1347093). In a few lines: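 Metabolically active cells were quantified by ATP-dependent luminescence (CellTiter-Glo, 15 min at room temperature) following 48 h treatment. Cells had been plated at 500-1,000 per well and settled for 5 h beforehand.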

The nature of assay [8]: qHTS of pediatric cancer cell lines to identify multiple opportunities for drug repurposing: Primary screen for BT-37 cells (AID 1347094). In a few lines: (§2)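 Readout: CellTiter-Glo luminescence, 48 h treatment. Controls DMSO (neutral) and bortezomib 2.3 µM final (positive). Potency and efficacy taken from primary-screen concentration-response curves.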
A short description of assay [9]: qHTS of pediatric cancer cell lines to identify multiple opportunities for drug repurposing: Primary screen for NB-EBc1 cells (AID 1347095). In a few lines:
as §2

A short description of assay [10]: qHTS of pediatric cancer cell lines to identify multiple opportunities for drug repurposing: Primary screen for U-2 OS cells (AID 1347096). Further: nearly all actives have a fitted effect of over 50% in size. The method, boiled down:
(§3)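 Viability after 48 h compound treatment at 37C, 500-1,000 cells/well, read as ATP luminescence with CellTiter-Glo. Primary screens used 11-point (MIPE, 0.78 nM-46 µM) or 8-point (NPC, 0.59 nM-46 µM) final concentrations; follow-up screens used 11-point dilutions.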

Assay [11] is described as follows: qHTS of pediatric cancer cell lines to identify multiple opportunities for drug repurposing: Primary screen for Saos-2 cells (AID 1347097). Further: nearly all actives have a fitted effect of over 40% in size. In a few lines: as §2
Assay [12] in a line: qHTS of pediatric cancer cell lines to identify multiple opportunities for drug repurposing: Primary screen for BT-12 cells (AID 1347101). Further: nearly all actives have a fitted effect of over 25% in size. The method, boiled down:
(§4)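 Cells (500-1,000/well) rested 5 h, then received compounds for 48 h; metabolically active cells were measured by CellTiter-Glo luminescence. Final concentrations spanned up to 46 µM (MIPE, 11-point) or 0.59 nM-46 µM (NPC, 8-point) in primary screens, 11-point in follow-ups.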

Assay [13] can be described thus: qHTS of pediatric cancer cell lines to identify multiple opportunities for drug repurposing: Primary screen for Rh18 cells (AID 1347102). Further: nearly all actives have a fitted effect of over 65% in size. The method, boiled down:
as §3

Assay [14] in a line: qHTS of pediatric cancer cell lines to identify multiple opportunities for drug repurposing: Primary screen for OHS-50 cells (AID 1347103). Further: nearly all actives have a fitted effect of over 40% in size. The method, boiled down: as §4
Assay [15] in a line: qHTS of pediatric cancer cell lines to identify multiple opportunities for drug repurposing: Primary screen for A673 cells (AID 1347092). Further: nearly all actives have a fitted effect of over 45% in size. The method, boiled down: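 Luminescence from CellTiter-Glo, taken after 15 min at room temperature, served as the proxy for metabolically active cells following 48 h treatment. Both potency and efficacy were taken from curves fitted to the titration data.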

Assay [16] in a line: qHTS of pediatric cancer cell lines to identify multiple opportunities for drug repurposing: Primary screen for NB1643 cells (AID 1347099). Further: nearly all actives have a fitted effect of over 50% in size. The method, boiled down:
as §2

Assay [17] in a line: qHTS of pediatric cancer cell lines to identify multiple opportunities for drug repurposing: Primary screen for LAN-5 cells (AID 1347100). In a few lines: as §3
A short description of assay [18]: qHTS of pediatric cancer cell lines to identify multiple opportunities for drug repurposing: Primary screen for SK-N-SH cells (AID 1347098). Further: nearly all actives have a fitted effect of over 65% in size. In a few lines:
as §4

The structures appear in SMILES notation. Results filed as inconclusive are left out. The source made the active and inactive calls. Unless noted, the call rests on the fitted dose curve; in most records, active means well fitted curve in the direction sought with a large enough effect; inconclusive means small, poorly fitted or top-dose-only effect, or another doubt; inactive means no such curve, though single readings can be large; an effect the other way counts as inactive or inconclusive.
Potency means the concentration at half of the fitted maximal effect.

Chain of Nucleoprotein (Lymphocytic choriomeningitis virus (strain Armstrong)) (P09992 whole entry, looked up): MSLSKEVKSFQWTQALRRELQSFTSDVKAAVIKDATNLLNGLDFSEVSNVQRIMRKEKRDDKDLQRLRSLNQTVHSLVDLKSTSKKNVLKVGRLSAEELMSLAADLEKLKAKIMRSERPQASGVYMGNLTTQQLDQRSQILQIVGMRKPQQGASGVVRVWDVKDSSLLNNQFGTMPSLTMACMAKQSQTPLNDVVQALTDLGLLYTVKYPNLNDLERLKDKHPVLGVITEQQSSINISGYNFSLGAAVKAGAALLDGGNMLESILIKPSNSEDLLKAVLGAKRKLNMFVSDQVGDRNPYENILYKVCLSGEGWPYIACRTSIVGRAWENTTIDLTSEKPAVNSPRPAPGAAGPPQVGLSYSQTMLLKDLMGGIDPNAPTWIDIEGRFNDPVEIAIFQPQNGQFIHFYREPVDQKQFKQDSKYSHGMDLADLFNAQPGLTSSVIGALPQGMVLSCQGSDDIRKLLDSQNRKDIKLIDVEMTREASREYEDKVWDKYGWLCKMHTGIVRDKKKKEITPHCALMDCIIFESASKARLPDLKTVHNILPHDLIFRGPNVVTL

In the case of `O=C(C=Cc1cccc(S(=O)(=O)Nc2ccccc2)c1)NO`, the Potency in assay [1] is 25 µM (active); in assay [2], 39.5 µM (active). The Potency entry in assay [3] is “inactive”.
For `O=C(NCCCNc1nc(Nc2cccc(NC(=O)N3CCCC3)c2)ncc1I)c1cccs1`, the Potency in [1] was 3.85 µM (active); in [2], 34.3 µM (active). The Potency entry in [3] is “inactive”.
On the same counts, the results for `COc1ccc2c3n(c(=NC(=O)c4cccnc4)nc2c1OC)CCN3` are 1.53 µM (active), 0.968 µM (active) and 0.769 µM (active).
Turning to `Cc1ccccc1-n1c(Cn2ncc3c(N)ncnc32)nc2cccc(C)c2c1=O`, the Potency in assay [1] is 0.485 µM (active); in assay [2] it was 0.137 µM (active); in assay [3], 0.193 µM (active); in [4] it was 7.39 µM (active); in [5] it was 0.0935 µM (active); in assay [6], 0.0074 µM (active). Moreover, the Potency was 0.0132 µM (active) in assay [7]; 0.0086 µM (active) in assay [8]; 0.0935 µM (active) in [9]; 0.0083 µM (active) in [11]; 0.0122 µM (active) in [12]; 0.0069 µM (active) in assay [14]. The Potency result in assay [10] and in assay [13] was “inactive” throughout.
For the compound `CCCCN1CCC(CNC(=O)c2c3n(c4ccccc24)CCCO3)CC1`, the Potency in assay [1] was 17.2 µM (active); in assay [2], 7.69 µM (active); in [3] it was 4.32 µM (active).
As to `O=C(Nc1ccc(Oc2ccc(Cl)cc2)c(Cl)c1)c1cc(I)cc(I)c1O`, the Potency result in assay [1], in assay [2] and in assay [3] was “inactive” throughout.
Take `COc1cc2ncn(-c3cc(OCc4ccccc4C(F)(F)F)c(C(N)=O)s3)c2cc1OC`: the Potency in assay [1], in assay [2] and in assay [3] was 1.72 µM (active) each time.
Consider `CC(C)[C@H](C(=O)Nc1ccc(C(=O)NO)cc1)c1ccccc1`, for which the results for the Potency in assay [1] and in assay [2] were 5.44 µM (active) and 6.85 µM (active), respectively.
Take `CC(C)CC(=O)Nc1n[nH]c2c1CN(C(=O)C1CCN(C)CC1)C2(C)C`: the Potency entry in assay [1], in [2] and in assay [3] was “inactive” in each case.
For `CCOc1cc(N2CCC(O)CC2)ccc1Nc1ncc2c(n1)N(C)c1ccccc1C(=O)N2C`, the Potency in assay [1] was 7.69 µM (active); in [2], 6.85 µM (active); in assay [3] it was 3.43 µM (active).
Consider `CCNC(=O)C[C@@H]1N=C(c2ccc(Cl)cc2)c2cc(OC)ccc2-n2c(C)nnc21`, for which the Potency in assay [1] was 3.06 µM (active); in assay [2] it was 1.22 µM (active); in assay [3], 1.22 µM (active); in assay [5] it was 5.9 µM (active); in [6] it was 5.9 µM (active); in assay [15], 0.59 µM (active). The Potency was 1.32 µM (active) in assay [7]; 7.69 µM (active) in assay [8]; 10.5 µM (active) in assay [9]; 4.69 µM (active) in [11]; 1.05 µM (active) in assay [16]; 2.35 µM (active) in assay [17]. Further, in assay [14], the Potency was 1.53 µM (active).
As for `COc1cc2nccc(Oc3ccc(NC(=O)C4(C(=O)Nc5ccc(F)cc5)CC4)cc3)c2cc1OC`, the Potency in [1] is 27.3 µM (active). In addition, the Potency result in assay [3] is “inactive”.
Take `CC1(O)CC(c2nc(-c3ccc4ccc(-c5ccccc5)nc4c3)c3c(N)nccn23)C1` (stereo not given): the Potency in assay [1] is 5.44 µM (active); in assay [2] it was 3.85 µM (active).
On to `CCN1CCN(CC(=O)Nc2ccc(-c3cccc4c(=O)cc(N5CCOCC5)oc34)c3sc4ccccc4c23)CC1`, for which the Potency in assay [1] was 0.544 µM (active); in assay [2], 1.22 µM (active); in [3], 1.22 µM (active).
In the case of `CC(C)(O)C=CC(=O)[C@](C)(O)[C@H]1[C@H](O)C[C@]2(C)[C@@H]3CC=C4[C@@H](C=C(O)C(=O)C4(C)C)[C@]3(C)C(=O)C[C@@]12C`, the Potency is 3.06 µM (active) in [1]; 9.68 µM (active) in assay [2]; 10.9 µM (active) in assay [3]; 1.31 µM (active) in [4]; 0.187 µM (active) in assay [5]; 0.209 µM (active) in [6]. The Potency is 0.187 µM (active) in assay [15]; 0.0332 µM (active) in [7]; 1.37 µM (active) in [8]; 0.332 µM (active) in assay [9]; 0.148 µM (active) in assay [10]; 0.105 µM (active) in [11]. Moreover, the Potency in assay [18] is 0.152 µM (active); in assay [16], 0.0372 µM (active); in assay [17] it was 0.0743 µM (active); in assay [12], 0.243 µM (active); in [13], 0.0526 µM (active); in assay [14], 0.137 µM (active).
As to `CN[C@@H](C)C(=O)N[C@H]1CCCC[C@H]2CC[C@@H](C(=O)N[C@@H](c3ccccc3)c3cn(CCCCc4ccc(CCCCn5cc([C@@H](NC(=O)[C@@H]6CC[C@@H]7CCCC[C@H](NC(=O)[C@H](C)NC)C(=O)N76)c6ccccc6)nn5)cc4)nn3)N2C1=O`, the Potency in [1] is 19.3 µM (active). Besides, the Potency result in [3] is “inactive”.
As to `COC(=O)Nc1ccc(-c2nc(N3CCOCC3)c3cnn(C4CCN(C(=O)OC)CC4)c3n2)cc1`, the Potency result in assay [1], in assay [2] and in assay [3] was “inactive” throughout.
Turning to `CC[C@@H]1[C@@H](C)O[C@@](O)([C@@H](C)[C@H](O)[C@H](C)[C@H]2OC(=O)C=CC=C[C@@H](C)[C@@H]([C@@H](C)[C@@H](O)[C@H](C)[C@@]3(O)C[C@H](O[C@H]4C[C@H](O)[C@H](O)[C@H](C)O4)[C@H](CC)[C@@H](C)O3)OC(=O)C=CC=C[C@@H]2C)C[C@H]1O[C@H]1C[C@H](O)[C@H](O)[C@H](C)O1`, the Potency is 43.2 µM (active) in [1]; 38.5 µM (active) in assay [2]; 13.7 µM (active) in assay [3]; 18.6 µM (active) in assay [4]; 0.469 µM (active) in assay [5]; 0.526 µM (active) in [6]. Besides, the Potency in assay [15] is 0.743 µM (active); in [7] it was 0.372 µM (active); in assay [8], 0.685 µM (active); in [9] it was 0.418 µM (active); in assay [11], 0.372 µM (active); in assay [18] it was 21.5 µM (active). The Potency was 0.833 µM (active) in [16]; 0.372 µM (active) in [17]; 0.863 µM (active) in assay [12]; 0.59 µM (active) in [13]; 0.306 µM (active) in assay [14].
